In all, about 2,100 compounds went through this assay and about 1,100 (52%) were called active. Another 27% or so got no clear call; they are omitted. Calls come from the whole dose curve; as a rule, active = well fitted inhibition curve with a large enough effect; inconclusive = small, poorly fitted or top-dose-only effect; inactive = no such curve, though single readings can be large or run the other way. The set was probably picked from earlier hits. The list shows a part of the results.
These molecules were tested against DNA dC->dU-editing enzyme APOBEC-3G (Homo sapiens) (UniProt Q9HC16) (assay: qHTS for inhibitors of Vif-A3G interactions: Cherry picks counterscreen). Conditions: HeLa A3G-eYFP + Vif (tagged APOBEC3G with the HIV-1 protein that degrades it), eYFP fluorescence, 24 h.
Chain of DNA dC->dU-editing enzyme APOBEC-3G (Homo sapiens) (Q9HC16 whole entry, looked up): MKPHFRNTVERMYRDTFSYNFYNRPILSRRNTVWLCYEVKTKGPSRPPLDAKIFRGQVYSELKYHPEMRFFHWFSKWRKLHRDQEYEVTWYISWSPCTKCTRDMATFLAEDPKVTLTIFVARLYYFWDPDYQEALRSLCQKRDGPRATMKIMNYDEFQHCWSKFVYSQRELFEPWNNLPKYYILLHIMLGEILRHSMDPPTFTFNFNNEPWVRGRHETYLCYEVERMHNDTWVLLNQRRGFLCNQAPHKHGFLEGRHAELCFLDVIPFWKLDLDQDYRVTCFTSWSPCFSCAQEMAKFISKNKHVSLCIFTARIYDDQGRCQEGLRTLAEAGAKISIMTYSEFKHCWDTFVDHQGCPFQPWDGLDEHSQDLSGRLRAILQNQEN
How it was run: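 Readout is eYFP fluorescence (488 nm excitation, 500-530 nm emission) measured on Acumen Explorer after 24 h compound exposure, several concentrations, at 37 deg C. Cells: HeLa stably co-expressing Vif and C-terminally eYFP-tagged A3G; MG132 positive control.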
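Note: hits raise yellow fluorescence by blocking Vif-driven A3G-eYFP degradation; nearly all actives have a fitted effect of over 70% in size.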
Potency is the fitted concentration of half-maximal effect.
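Throughout, for max response: max response given as percent of control signal.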

| SMILES | max response | Potency |
| --- | --- | --- |
| COc1ccc(S(=O)(=O)Nc2cccc(-c3ccc4nncn4n3)c2)cc1 | – | 4.98 µM (active) |
| Nc1nc(SCc2ccc(Cl)cc2Cl)nc2nc3c(cc12)CCCC3 | – | 23.1 µM (active) |
| COc1cccc(NC(=O)c2oc3ccc(S(=O)(=O)N4CCC5(CC4)OCCO5)cc3c2C)c1 | – | 23.1 µM (active) |
| COC(=O)c1sc(N)c(C(=O)OC)c1COC(=O)c1c(C)noc1C | – | 4.98 µM (active) |
| Cc1ccc(N/C(N)=N/c2nc(CSc3nnc(C)s3)cc(=O)[nH]2)c(C)c1 | – | 2.8 µM (active) |
| CCCCN(C(=O)c1ccc([N+](=O)[O-])s1)c1c(N)n(CCCC)c(=O)[nH]c1=O | -2.12% (inactive) | – |
| O=C(Cc1n[nH]c(=O)c2ccccc12)OCC(=O)c1ccc2c(c1)OCCO2 | – | 2.8 µM (active) |
| CN(C)c1ccc(/C=N/NC(=O)c2ccccc2Cl)cc1 | – | 4.98 µM (active) |
| COc1ccc2c(c1)/C(=C\c1cccc(/C=C3/C(=O)Nc4ccc(OC)cc43)n1)C(=O)N2 | -72.2% (inactive) | – |
| Cc1ccc(NC(=O)c2ccc(NCc3ccco3)c([N+](=O)[O-])c2)cc1Cl | – | 14.6 µM (active) |
| O=C(Nc1ccc(Cl)cc1)Nc1ccon1 | -27.2% (inactive) | – |
| O=C(COc1ccccc1)NC(=S)Nc1cccc2c(O)cccc12 | -0.841% (inactive) | – |
| COc1cc(OC)c(/C=C/c2ccnc3ccccc23)c(OC)c1 | – | 7.31 µM (active) |
| Cc1ccc(/C=N/NC(=O)c2cc(-c3ccccc3)nc3ccccc23)o1 | – | 19.8 µM (active) |
| Cn1cccc1/C=C1\CC(C(C)(C)C)C/C(=C\c2cccn2C)C1=O (stereo unspecified) | – | 8.2 µM (active) |
| NNC(=S)Nc1c(F)cc(F)cc1Br | -0.636% (inactive) | – |
| CCCCN1C(=O)C2Cc3c([nH]c4ccccc34)CN2C1=S (stereo unspecified) | – | 15.8 µM (active) |
| CN(Cc1cnn(Cc2ccccc2)c1)C(=O)c1cccc(S(=O)(=O)N2CCOCC2)c1 | – | 11.2 µM (active) |
| Fc1cccc(Cc2c(-c3ccco3)nc3ccc(Br)cn23)c1 | – | 14 µM (active) |
| COCCCN(C(C)=O)c1nc(-c2ccc(OC)cc2)cs1 | – | 14 µM (active) |
| C[C@H](O)[C@@H]1CN2CCc3c([nH]c4ccccc34)[C@@H]2C[C@@H]1N(C)C(=O)c1ccco1 | – | 12.5 µM (active) |
| CSc1nsc(/C=C/Nc2ccc(F)cc2)c1C#N | – | 16.4 µM (active) |
| C=CCN1C(=O)/C(=C/c2ccc(O)c(OC)c2)S/C1=N/c1nccs1 | – | 4.61 µM (active) |
| CC[N+](C)(C(=O)O)/C(=C\c1ccccc1)c1ccnc2ccccc12 (stereo unspecified) | – | 16.4 µM (active) |
| COc1ccc(-n2nnnc2-c2cccc(OC)c2)cc1 | – | 1.98 µM (active) |
| CCCCn1c(NC(=O)c2ccco2)c(S(=O)(=O)c2ccc(C)cc2)c2nc3ccccc3nc21 | – | 20.6 µM (active) |

— PubChem BioAssay AID651813 (National Center for Advancing Translational Sciences (NCATS), 2012)
